Measured values from the supplement of paper PMC10849652.
Of roughly 7,900 targets only a part is listed; those with a hit were picked by preference. About 0.6% of all pairs of compound and target were hits.

Legend:
Experiment in all cases: log2 fold change, soluble protein after heating vs DMSO (PISA); higher = thermal stabilisation; K562 cells, 10 uM, 30 min; active = over 0.2 and 3.5 SD of the protein, either way, in both replicates (recomputed)
[1] = compound: CS(=O)(=O)c1ccc(-c2cnc(N)c(C(=O)Nc3ccccc3)n2)cc1
How it was run: (§1)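 K562 cells at 2×10^6 cells/mL were treated with 10 μM compound for 30 min. Aliquots were heated for 3 min across 48°C-58°C, pooled, and extracted in PBS with 0.5% NP-40 at 4°C; soluble protein was the supernatant after 21,000xg for 90 min. Soluble protein was quantified by TMTpro 16plex LC-MS/MS with channel sums equalised, and reported as log2 fold change in thermal stability against DMSO controls, with values from duplicates.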

[2] = compound: C[C@@H](Oc1cc(-c2cnn(C3CCNCC3)c2)cnc1N)c1c(Cl)ccc(F)c1Cl [crizotinib]
How it was run: as §1

[3] = compound: C[C@@H]1COCCN1C2=NC(=NC(=C2)C3(CC3)S(=O)(=O)C)C4=C5C=CNC5=CC=C4
How it was run: as §1

[4] = compound: C[C@H](C1=CC=C(C=C1)C(=O)NC2=C3C=CNC3=NC=C2)N
How it was run: as §1

[5] = compound: C[C@H](Nc1ncnc2nc[nH]c12)c1cc2cccc(Cl)c2c(=O)n1-c1ccccc1 [duvelisib]
How it was run: as §1

[6] = compound: Cc1cc(Nc2cc(CN3CCOCC3)c3nc(C)c(Cc4ccc(Cl)cc4F)n3n2)n[nH]1 [gandotinib]
How it was run: as §1

[7] = compound: Cc1cc(Nc2cc(N3CCN(C)CC3)nc(Sc3ccc(NC(=O)C4CC4)cc3)n2)n[nH]1 [tozasertib]
How it was run: as §1

[8] = compound: Cc1cc(SCc2sc(-c3ccc(C(F)(F)F)cc3)nc2C)ccc1OCC(=O)O
How it was run: as §1

[9] = compound: Cc1ccc(-n2nc(C(C)(C)C)cc2NC(=O)Nc2ccc(OCCN3CCOCC3)c3ccccc23)cc1 [doramapimod]
How it was run: as §1

[10] = compound: Cc1ccc(C(=O)N(CCCN)[C@@H](c2nc3cc(Cl)ccc3c(=O)n2Cc2ccccc2)C(C)C)cc1 [ispinesib]
How it was run: as §1

Measured: log2 fold change

TPP1 (UniProt O14773)
active: [2] -0.371
inactive: [1] 0.025 | [3] 0.022 | [4] -0.026 | [5] 0.056 | [6] 0.049 | [7] -0.009 | [8] -0.016 | [9] 0.008 | [10] -0.189

TMEM173 (UniProt Q86WV6)
inactive: [1] 0.042 | [2] 0.147 | [3] 0.041 | [4] 0.004 | [5] 0.017 | [6] -0.151 | [7] 0.01 | [8] 0.078 | [9] 0.023 | [10] 0.037

XPO1 (UniProt O14980)
UniProt O14980, sequence (O14980 whole entry, looked up): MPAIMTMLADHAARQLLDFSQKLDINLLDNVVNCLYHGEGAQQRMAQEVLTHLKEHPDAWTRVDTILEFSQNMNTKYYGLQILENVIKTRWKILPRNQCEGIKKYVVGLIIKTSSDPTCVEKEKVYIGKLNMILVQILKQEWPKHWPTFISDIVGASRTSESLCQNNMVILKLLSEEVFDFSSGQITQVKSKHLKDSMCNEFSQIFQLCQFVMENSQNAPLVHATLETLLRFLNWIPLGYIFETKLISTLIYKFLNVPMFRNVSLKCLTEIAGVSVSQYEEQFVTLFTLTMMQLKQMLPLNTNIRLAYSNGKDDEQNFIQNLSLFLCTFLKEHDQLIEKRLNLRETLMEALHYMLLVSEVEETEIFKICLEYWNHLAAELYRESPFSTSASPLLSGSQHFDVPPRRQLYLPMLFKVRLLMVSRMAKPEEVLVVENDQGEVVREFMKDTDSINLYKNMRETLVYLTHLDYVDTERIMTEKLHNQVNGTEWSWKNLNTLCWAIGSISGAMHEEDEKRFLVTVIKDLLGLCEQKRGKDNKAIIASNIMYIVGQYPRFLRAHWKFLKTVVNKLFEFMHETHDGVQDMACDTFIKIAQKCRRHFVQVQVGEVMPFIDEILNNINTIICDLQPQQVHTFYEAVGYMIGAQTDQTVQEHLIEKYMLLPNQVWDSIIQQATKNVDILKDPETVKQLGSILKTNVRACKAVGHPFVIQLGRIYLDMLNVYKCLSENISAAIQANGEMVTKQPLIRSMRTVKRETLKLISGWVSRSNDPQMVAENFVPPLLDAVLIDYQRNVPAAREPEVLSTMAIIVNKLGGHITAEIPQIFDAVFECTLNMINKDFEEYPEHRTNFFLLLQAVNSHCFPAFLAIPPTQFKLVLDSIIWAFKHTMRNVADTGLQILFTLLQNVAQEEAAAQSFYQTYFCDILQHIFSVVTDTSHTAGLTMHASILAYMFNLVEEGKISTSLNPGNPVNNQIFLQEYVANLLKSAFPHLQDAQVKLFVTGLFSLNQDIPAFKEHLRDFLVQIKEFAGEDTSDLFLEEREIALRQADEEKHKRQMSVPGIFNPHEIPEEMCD
inactive: [1] -0.016 | [2] -0.138 | [3] 0.089 | [4] 0.006 | [5] -0.024 | [6] -0.223 | [7] 0.027 | [8] 0.094 | [9] -0.034 | [10] -0.081

TMTC3 (UniProt Q6ZXV5)
inactive: [1] 0.054 | [2] -0.088 | [3] -0.052 | [4] 0.072 | [5] -0.017 | [6] -0.039 | [7] -0.012 | [8] 0.038 | [9] 0.018 | [10] -0.188

WDR41 (UniProt Q9HAD4)
inactive: [1] 0.01 | [2] -0.093 | [3] -0.064 | [4] -0.064 | [5] 0.013 | [6] -0.035 | [7] -0.002 | [8] -0.02 | [9] -0.042 | [10] -0.172

TNPO1 (UniProt Q92973)
inactive: [1] -0.008 | [2] -0.034 | [3] 0.058 | [4] -0.116 | [5] 0.002 | [6] -0.128 | [7] 0.052 | [8] 0.011 | [9] -0.034 | [10] -0.113

UCHL5 (UniProt Q9Y5K5)
inactive: [1] 0.023 | [2] -0.066 | [3] 0 | [4] -0.005 | [5] -0.006 | [6] -0.116 | [7] 0.036 | [8] 0.064 | [9] -0.015 | [10] -0.056

TXNIP (UniProt Q9H3M7)
inactive: [1] 0.05 | [2] -0.36 | [3] -0.103 | [4] -0.188 | [5] 0.03 | [6] -0.068 | [7] -0.06 | [8] 0.01 | [9] 0.113 | [10] -0.087

WARS1 (UniProt G3V3P2)
inactive: [1] -0.07

UBE4A isoform 2 (UniProt Q14139)
inactive: [1] 0.036 | [2] -0.275 | [3] 0.069 | [5] 0.006 | [6] -0.076 | [7] 0.037 | [8] 0.117 | [9] -0.023 | [10] -0.172
active: [4] 0.29

UTP14A (UniProt Q9BVJ6)
inactive: [1] -0.059 | [2] -0.035 | [3] -0.382 | [4] 0.274 | [5] -0.128 | [6] 0.151 | [7] 0.05 | [8] 0.065 | [9] 0.172 | [10] -0.171

TRIM28 (UniProt Q13263)
inactive: [1] -0.001 | [2] 0.046 | [3] 0.048 | [4] -0.068 | [5] 0.027 | [6] -0.033 | [7] 0.13 | [8] 0.039 | [9] -0.036 | [10] -0.007

TRAPPC13 isoform 5 (UniProt A5PLN9)
inactive: [1] -0.037 | [2] -0.054 | [3] 0.067 | [4] 0.009 | [5] 0.02 | [6] -0.007 | [7] -0.028 | [8] 0.087 | [9] 0.047 | [10] 0.032

WDHD1 (UniProt O75717)
inactive: [1] 0.038 | [2] 0.021 | [3] 0.098 | [4] -0.025 | [5] 0.109 | [6] -0.029 | [7] 0.09 | [8] 0.109 | [9] -0.093 | [10] 0.042

WDR43 (UniProt Q15061)
inactive: [1] 0.008 | [2] 0.08 | [3] 0.016 | [4] -0.051 | [5] 0.062 | [6] 0.009 | [7] -0.012 | [8] -0.053 | [9] -0.035 | [10] 0.081

USP7 (UniProt Q93009)
UniProt Q93009, sequence (Q93009 whole entry, looked up): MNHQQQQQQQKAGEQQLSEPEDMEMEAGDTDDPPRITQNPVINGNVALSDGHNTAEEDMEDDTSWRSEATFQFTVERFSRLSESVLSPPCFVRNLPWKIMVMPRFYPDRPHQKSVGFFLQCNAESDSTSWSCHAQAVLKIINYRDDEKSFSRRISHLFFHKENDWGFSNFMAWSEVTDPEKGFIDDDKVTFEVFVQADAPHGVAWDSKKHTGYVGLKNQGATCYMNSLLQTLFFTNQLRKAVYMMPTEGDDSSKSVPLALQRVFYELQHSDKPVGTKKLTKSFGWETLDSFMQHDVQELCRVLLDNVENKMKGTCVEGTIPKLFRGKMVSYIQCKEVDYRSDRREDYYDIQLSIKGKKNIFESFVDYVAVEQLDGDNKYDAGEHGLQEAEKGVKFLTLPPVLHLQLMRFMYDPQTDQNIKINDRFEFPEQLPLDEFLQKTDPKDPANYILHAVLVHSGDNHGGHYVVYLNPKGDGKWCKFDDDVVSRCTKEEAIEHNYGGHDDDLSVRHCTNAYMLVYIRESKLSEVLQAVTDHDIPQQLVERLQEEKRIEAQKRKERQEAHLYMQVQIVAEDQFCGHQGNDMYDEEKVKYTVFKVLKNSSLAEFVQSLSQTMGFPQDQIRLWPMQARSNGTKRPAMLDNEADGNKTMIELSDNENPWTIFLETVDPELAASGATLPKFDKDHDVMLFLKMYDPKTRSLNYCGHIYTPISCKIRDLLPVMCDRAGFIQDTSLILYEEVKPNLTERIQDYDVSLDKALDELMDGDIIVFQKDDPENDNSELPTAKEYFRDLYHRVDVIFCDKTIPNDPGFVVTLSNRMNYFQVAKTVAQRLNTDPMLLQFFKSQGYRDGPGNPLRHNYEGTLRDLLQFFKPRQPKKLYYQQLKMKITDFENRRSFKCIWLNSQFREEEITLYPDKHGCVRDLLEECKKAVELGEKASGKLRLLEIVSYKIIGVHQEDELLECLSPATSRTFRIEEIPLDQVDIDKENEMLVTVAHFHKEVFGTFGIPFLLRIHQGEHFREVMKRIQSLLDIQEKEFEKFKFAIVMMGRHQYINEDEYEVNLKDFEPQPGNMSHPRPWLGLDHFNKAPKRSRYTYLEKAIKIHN
inactive: [1] 0.008 | [2] -0.311 | [3] 0.147 | [4] 0.07 | [5] 0.046 | [6] -0.157 | [7] -0.077 | [8] 0.146 | [9] -0.039 | [10] -0.175

UBLCP1 (UniProt Q8WVY7)
inactive: [1] 0.063 | [2] 0.068 | [3] -0.007 | [4] -0.034 | [5] 0.03 | [6] -0.06 | [7] 0.045 | [8] 0.062 | [9] -0.061 | [10] 0.126

WDR62 isoform 4 (UniProt O43379)
UniProt O43379, sequence (O43379 whole entry, looked up): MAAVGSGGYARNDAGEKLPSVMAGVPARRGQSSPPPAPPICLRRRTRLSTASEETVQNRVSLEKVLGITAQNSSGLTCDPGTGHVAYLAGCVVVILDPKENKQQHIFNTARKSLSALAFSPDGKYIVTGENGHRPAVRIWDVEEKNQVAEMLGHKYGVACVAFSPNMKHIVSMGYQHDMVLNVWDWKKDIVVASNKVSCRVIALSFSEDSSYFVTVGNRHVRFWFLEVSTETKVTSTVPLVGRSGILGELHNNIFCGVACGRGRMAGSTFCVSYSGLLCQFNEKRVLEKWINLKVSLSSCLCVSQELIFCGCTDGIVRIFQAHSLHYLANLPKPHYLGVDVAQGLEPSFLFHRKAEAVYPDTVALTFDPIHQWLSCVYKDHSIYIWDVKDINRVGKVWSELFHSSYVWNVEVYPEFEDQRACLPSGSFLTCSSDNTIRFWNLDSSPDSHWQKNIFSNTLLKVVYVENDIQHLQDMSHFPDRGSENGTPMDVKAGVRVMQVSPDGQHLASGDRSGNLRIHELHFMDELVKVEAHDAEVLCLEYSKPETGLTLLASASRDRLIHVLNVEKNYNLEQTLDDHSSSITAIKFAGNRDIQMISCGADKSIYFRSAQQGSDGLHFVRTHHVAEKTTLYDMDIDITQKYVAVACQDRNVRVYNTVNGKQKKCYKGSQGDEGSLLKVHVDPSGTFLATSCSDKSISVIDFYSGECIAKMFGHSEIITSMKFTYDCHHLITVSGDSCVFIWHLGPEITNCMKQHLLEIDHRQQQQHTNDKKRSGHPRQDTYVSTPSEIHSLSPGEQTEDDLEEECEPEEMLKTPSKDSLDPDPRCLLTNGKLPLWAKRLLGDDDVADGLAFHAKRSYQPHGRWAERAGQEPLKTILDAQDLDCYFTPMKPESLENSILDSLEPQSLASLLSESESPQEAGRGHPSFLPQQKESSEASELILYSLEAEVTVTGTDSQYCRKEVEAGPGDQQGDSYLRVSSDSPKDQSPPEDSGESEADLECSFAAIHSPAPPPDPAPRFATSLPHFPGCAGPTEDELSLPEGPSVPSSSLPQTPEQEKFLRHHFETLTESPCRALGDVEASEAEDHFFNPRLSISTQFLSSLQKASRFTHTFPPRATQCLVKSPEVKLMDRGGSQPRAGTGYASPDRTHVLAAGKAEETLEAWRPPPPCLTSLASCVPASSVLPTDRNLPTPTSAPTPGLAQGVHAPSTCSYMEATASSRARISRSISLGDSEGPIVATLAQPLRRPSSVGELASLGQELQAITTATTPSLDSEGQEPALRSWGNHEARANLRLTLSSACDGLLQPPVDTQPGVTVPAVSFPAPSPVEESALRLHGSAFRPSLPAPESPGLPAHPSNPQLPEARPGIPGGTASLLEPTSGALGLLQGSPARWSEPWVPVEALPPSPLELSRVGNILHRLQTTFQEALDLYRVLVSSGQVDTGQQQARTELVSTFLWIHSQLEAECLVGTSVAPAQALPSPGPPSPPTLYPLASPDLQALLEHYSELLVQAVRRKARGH
inactive: [1] 0.064 | [2] -0.137 | [3] 0.07 | [4] -0.064 | [5] 0.011 | [7] -0.068 | [8] -0.016 | [9] -0.057 | [10] -0.02
active: [6] -0.204

TNNC2 (UniProt P02585)
inactive: [1] -0.004 | [2] 0.06 | [3] 0.04 | [4] -0.005 | [5] 0.072 | [6] 0.078 | [8] -0.059 | [9] -0.014 | [10] 0.022
active: [7] -1.1

TPR (UniProt P12270)
inactive: [1] -0.03 | [3] 0.013 | [4] -0.083 | [5] 0.017 | [6] 0.008 | [8] -0.027 | [9] 0.037 | [10] 0.223
active: [2] 0.297 | [7] 0.349

VPS53 isoform 4 (UniProt Q5VIR6)
inactive: [1] 0.087 | [2] -0.095 | [3] -0.004 | [4] 0.006 | [5] -0.033 | [6] 0 | [7] 0.061 | [8] 0.059 | [9] 0.036 | [10] -0.113

UBA6
inactive: [1] 0.05 | [2] 0.024 | [3] 0.047 | [4] -0.017 | [5] -0.007 | [6] -0.039 | [7] 0.05 | [8] 0.078 | [9] -0.038 | [10] 0.014

USP34 (UniProt Q70CQ2)
inactive: [1] -0.049 | [2] -0.142 | [3] 0.046 | [4] 0.051 | [5] 0.078 | [6] -0.131 | [7] 0.061 | [8] 0.118 | [9] -0.006 | [10] -0.007

USP48 (UniProt Q86UV5)
inactive: [1] 0.015

UHRF1BP1L (UniProt A0JNW5)
UniProt A0JNW5, sequence (A0JNW5 whole entry, looked up): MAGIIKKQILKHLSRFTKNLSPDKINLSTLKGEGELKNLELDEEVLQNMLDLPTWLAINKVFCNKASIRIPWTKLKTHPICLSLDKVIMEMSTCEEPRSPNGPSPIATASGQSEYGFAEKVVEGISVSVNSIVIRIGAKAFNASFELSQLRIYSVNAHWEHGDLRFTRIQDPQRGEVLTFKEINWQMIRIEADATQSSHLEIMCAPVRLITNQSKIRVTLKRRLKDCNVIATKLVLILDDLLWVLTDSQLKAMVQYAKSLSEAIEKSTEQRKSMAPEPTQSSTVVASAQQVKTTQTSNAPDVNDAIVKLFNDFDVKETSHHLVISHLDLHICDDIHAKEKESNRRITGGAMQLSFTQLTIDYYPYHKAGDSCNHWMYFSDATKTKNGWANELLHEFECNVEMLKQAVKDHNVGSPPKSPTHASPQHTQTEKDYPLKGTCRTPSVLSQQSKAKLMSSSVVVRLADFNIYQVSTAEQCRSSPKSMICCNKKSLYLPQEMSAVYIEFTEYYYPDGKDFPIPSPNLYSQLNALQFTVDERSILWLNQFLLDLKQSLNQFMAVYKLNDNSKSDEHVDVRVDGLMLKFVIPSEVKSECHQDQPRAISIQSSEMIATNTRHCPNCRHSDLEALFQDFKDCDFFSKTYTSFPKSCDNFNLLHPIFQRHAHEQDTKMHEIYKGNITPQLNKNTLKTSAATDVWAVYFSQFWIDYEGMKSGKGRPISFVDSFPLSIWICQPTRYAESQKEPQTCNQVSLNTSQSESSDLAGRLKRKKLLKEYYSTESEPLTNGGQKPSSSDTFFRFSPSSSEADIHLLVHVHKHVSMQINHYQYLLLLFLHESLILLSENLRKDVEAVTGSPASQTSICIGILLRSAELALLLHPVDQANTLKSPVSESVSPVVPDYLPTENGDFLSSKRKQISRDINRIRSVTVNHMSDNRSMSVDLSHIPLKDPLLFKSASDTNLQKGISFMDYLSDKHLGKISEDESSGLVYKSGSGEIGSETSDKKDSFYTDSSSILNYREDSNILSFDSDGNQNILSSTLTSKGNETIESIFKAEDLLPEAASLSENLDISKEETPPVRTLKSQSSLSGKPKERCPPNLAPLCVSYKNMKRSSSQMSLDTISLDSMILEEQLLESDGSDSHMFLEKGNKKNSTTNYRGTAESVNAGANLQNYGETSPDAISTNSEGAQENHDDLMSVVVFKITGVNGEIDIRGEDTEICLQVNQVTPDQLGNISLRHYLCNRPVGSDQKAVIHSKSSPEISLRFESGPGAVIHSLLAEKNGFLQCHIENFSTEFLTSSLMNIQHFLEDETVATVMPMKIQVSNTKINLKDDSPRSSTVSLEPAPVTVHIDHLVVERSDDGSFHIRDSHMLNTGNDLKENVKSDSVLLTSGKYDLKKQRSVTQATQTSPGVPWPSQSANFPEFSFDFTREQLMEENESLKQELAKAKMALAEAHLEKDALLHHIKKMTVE
inactive: [1] 0.001 | [2] -0.04 | [3] 0.031 | [4] -0.002 | [5] 0.091 | [6] -0.038 | [7] -0.025 | [8] -0.024 | [9] 0.046 | [10] 0.2

U2AF2 (UniProt P26368)
inactive: [1] 0.036 | [2] -0.101 | [3] 0.057 | [4] -0.101 | [5] -0.029 | [6] 0.036 | [7] 0.008 | [8] 0.063 | [9] -0.006 | [10] 0.014

TTC4 (UniProt O95801)
inactive: [1] 0.046 | [2] -0.001 | [3] 0.017 | [4] 0.029 | [5] 0.032 | [6] -0.025 | [7] 0.061 | [8] 0.134 | [9] -0.028 | [10] 0.108

TMEM106B (UniProt Q9NUM4)
active: [2] -0.382
inactive: [1] -0.024 | [3] 0.389 | [4] -0.054 | [5] 0.03 | [6] -0.021 | [7] -0.073 | [8] 0 | [9] 0.014

UHRF1BP1 (UniProt Q6BDS2)
inactive: [1] 0.003 | [2] 0.086 | [3] 0.001 | [4] -0.009 | [5] 0.124 | [6] -0.004 | [7] -0.014 | [8] -0.014 | [9] 0.014 | [10] 0.12

WDR47 (UniProt O94967)
inactive: [1] -0.024 | [2] 0.048 | [3] 0.024 | [4] -0.003 | [5] 0.109 | [6] 0.09 | [7] -0.052 | [8] -0.011 | [9] -0.034 | [10] 0.025

XPNPEP1 isoform 3 (UniProt Q9NQW7)
inactive: [1] 0.069 | [2] -0.023 | [3] 0.098 | [4] -0.076 | [5] 0.036 | [6] -0.053 | [7] -0.023 | [8] 0.007 | [9] 0.028 | [10] -0.015
